# Test system: RARb homodimer (NR concentration 270 nM)
# Assay: PBM binding z-score (relative to random genomic background probes); higher = stronger binding; sequences stand for … in GC…GCGATTGACAGCGTAGAATGAAGG
# Procedure, shortened: (§1)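 Binding buffer was PBS pH 7.4 with 2% milk, 0.02% Triton X-100, 1 mM DTT, 0.2 mg/mL BSA and 0.4 mg/ml salmon testes DNA. In it, ligand-free nuclear receptor dimers were incubated 1 h on custom Agilent 4×180K protein-binding microarrays carrying double-stranded probes. Antibodies against each partner (one per run) detected binding, and z-scores were calculated against random background probes after regression normalization of scanned fluorescence.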
row,Sequence,PBM binding z-score
1,ATATGTTGGTTAAGGGTCATTCAGGTTGGTTCGC,3.84
2,CGTCAAAGTTCACGGTAACGTAACAGAAAGCAGC,4.26
3,CCTACTGGCCCAAAAAGGTCATTGATGCCGATAA,4.52
4,CCGACTGGGGCAAAGGTTTCCATACTCAGTACGA,0.438
5,AGAATGAGGTTGAGATCAGGGAAACAGAATACAT,0.193
6,TGTCGGAGGACACGAAAGGTCAGAGCTCGACATC,4.55
7,CCTAGCAGGCCAATCTGGGTCACTCATGGCTTGA,2.19
8,CCTTACGGGTCACTCCAGGTTATAACATCGGAGT,3
9,ACTAGCAGGCCAAGTTTGGGTCATTCAAACAAAG,2.24
10,TCTACTAGGTCAGTTGGTCAGCTAACGAGCTGCC,2.91
11,CCGACTCGGGCAAGGTTACCATAACGCACAGCCA,1.08
12,CCTTATGGGTCACTGACAGGTTATAGCATTTGGA,3.37
13,CCTTCCGGGTCACTCCAGGTTATAGCATCGGAGT,3.42
14,TTACCAAGGTGAAGGTGGTTGATCCCTCTGTAGA,0.653
15,TGTCAAAGTTAAAAGGTAACGTAAGTATCCACAC,0.641
16,GTACCAAGGTGAATCGGTCGTTGATGAGTAGGCG,1.27
17,ACTAGCAGGCCAAGTTTGGGTCACACAAACAAAG,2.17
18,TTTAGCAGGCCAGAGGGTCACTCAAGAGGTACGG,2.65
19,ACTAGCAGGCCAAGGGTCACTCCAGATTAGTCCG,3.65
20,AGAATGAAGTTATACGTAGATCAGGGAAGAAAGT,-0.451

row,Sequence,PBM binding z-score
1,ATCGAAAGGTCGAGGTGAGTCTAGAGAAAGGGAA,2.89
2,GCATAAAGGTAATACAAGGTGAAAGTCCGATTGT,1.18
3,ACTATTAGTTAACTTAGGGCAACCGATACGACGC,0.839
4,GCAGACAGGTGAAACGCAGGTTACTCAGGGTGGC,0.785
5,CCTCGGAGGACAGAAGGTCAGAGCAGTCCGCTTT,3.7
6,CATGCTAGGTCATGGTCAGCTAATCTACAGTATG,3.06
7,GCTTACGGGTCAAAGGTGATAGCATGAATAGAAT,2.94
8,CGTCCAAGGTCTATGCTAGGTCAGTGAAAGCATT,2.43
9,ATCTCTAGGTAACCAAGTTAAGTGAATGCCGAAC,0.215
10,CGTCCAAGGTCAGAGAGGTCTGTGAATGCCGAGT,3.99
11,AGACTGAGGTTATACGTAGATCAGGGAAGAAAGT,0.864
12,ACTATTAGTTGACTTTGGGCAACCGATACGACGC,0.274
13,ATATGTAGGTTACAGCCGGGTCATTCAGGCTATG,2.93
14,TCATATAGGGAAATGCTAGGTGAAAGTCCGATCT,0.336
15,ATATGTAGGTTACATCCAGGTCATTCAGGCTATG,3.23
16,GCGACTGGGGCTTCAGCAGGTTACCATAACTTAA,0.521
17,TGACCAAGGTGAAAGGTCGTTGATGCACGCCTTG,2.49
18,CTACCAAGGTAAACAAGGTCGTTGATTACTATTC,1.18
19,TCTCGGAGGACACGAAGGTCAGATCTTTCCAGAG,3.7
20,CTCGAAAGGTCGTGCTCAGGTGAGTGTACCAAAC,3.22

# Test system: RARg:RXRa (NR concentration 270 nM, RXRa partner concentration 90 nM)
# Assay: as above
# Procedure, shortened: as §1
row,Sequence,PBM binding z-score
1,ATATGTTGGTTAAGGGTCATTCAGGTTGGTTCGC,4.07
2,CGTCAAAGTTCACGGTAACGTAACAGAAAGCAGC,6.31
3,CCTACTGGCCCAAAAAGGTCATTGATGCCGATAA,4.52
4,CCGACTGGGGCAAAGGTTTCCATACTCAGTACGA,0.385
5,AGAATGAGGTTGAGATCAGGGAAACAGAATACAT,0.514
6,TGTCGGAGGACACGAAAGGTCAGAGCTCGACATC,4.97
7,CCTAGCAGGCCAATCTGGGTCACTCATGGCTTGA,0.859
8,CCTTACGGGTCACTCCAGGTTATAACATCGGAGT,4.24
9,ACTAGCAGGCCAAGTTTGGGTCATTCAAACAAAG,2.22
10,TCTACTAGGTCAGTTGGTCAGCTAACGAGCTGCC,2.74
11,CCGACTCGGGCAAGGTTACCATAACGCACAGCCA,1.01
12,CCTTATGGGTCACTGACAGGTTATAGCATTTGGA,5.28
13,CCTTCCGGGTCACTCCAGGTTATAGCATCGGAGT,4.34
14,TTACCAAGGTGAAGGTGGTTGATCCCTCTGTAGA,0.26
15,TGTCAAAGTTAAAAGGTAACGTAAGTATCCACAC,1.31
16,GTACCAAGGTGAATCGGTCGTTGATGAGTAGGCG,1.17
17,ACTAGCAGGCCAAGTTTGGGTCACACAAACAAAG,2.66
18,TTTAGCAGGCCAGAGGGTCACTCAAGAGGTACGG,2.51
19,ACTAGCAGGCCAAGGGTCACTCCAGATTAGTCCG,3.77
20,AGAATGAAGTTATACGTAGATCAGGGAAGAAAGT,0.0716

row,Sequence,PBM binding z-score
1,ATCGAAAGGTCGAGGTGAGTCTAGAGAAAGGGAA,4.34
2,GCATAAAGGTAATACAAGGTGAAAGTCCGATTGT,1.15
3,ACTATTAGTTAACTTAGGGCAACCGATACGACGC,0.89
4,GCAGACAGGTGAAACGCAGGTTACTCAGGGTGGC,2.09
5,CCTCGGAGGACAGAAGGTCAGAGCAGTCCGCTTT,3.53
6,CATGCTAGGTCATGGTCAGCTAATCTACAGTATG,3.95
7,GCTTACGGGTCAAAGGTGATAGCATGAATAGAAT,5.62
8,CGTCCAAGGTCTATGCTAGGTCAGTGAAAGCATT,1.52
9,ATCTCTAGGTAACCAAGTTAAGTGAATGCCGAAC,0.245
10,CGTCCAAGGTCAGAGAGGTCTGTGAATGCCGAGT,4.61
11,AGACTGAGGTTATACGTAGATCAGGGAAGAAAGT,1.64
12,ACTATTAGTTGACTTTGGGCAACCGATACGACGC,0.43
13,ATATGTAGGTTACAGCCGGGTCATTCAGGCTATG,4.28
14,TCATATAGGGAAATGCTAGGTGAAAGTCCGATCT,0.235
15,ATATGTAGGTTACATCCAGGTCATTCAGGCTATG,3.8
16,GCGACTGGGGCTTCAGCAGGTTACCATAACTTAA,-0.404
17,TGACCAAGGTGAAAGGTCGTTGATGCACGCCTTG,4.18
18,CTACCAAGGTAAACAAGGTCGTTGATTACTATTC,0.545
19,TCTCGGAGGACACGAAGGTCAGATCTTTCCAGAG,3.45
20,CTCGAAAGGTCGTGCTCAGGTGAGTGTACCAAAC,5.21

# Source: the supplement of paper PMC6555819
